The assay in a line: EMT-state selective cytotoxicity in co-culture – imaging, PC-3E GFP, TEM4-18 mCherry, primary screen (AID 1345086).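 For all read-outs here: cells exposed to compound for 72 h before imaging.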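 For red/green cell ratio (normalised): normalised mesenchymal count divided by normalised epithelial count so high means epithelial killing.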 Conditions: PC-3E GFP / TEM4-18 mCherry co-culture, imaging cell counts, at 1 µM; for red/green cell ratio (normalised): actives lie on both sides, counts scaled to control wells, 1 = unselective.
Where [1] appears, read: measured here: epithelial PC-3E GFP cell survival.
Where [2] appears, read: measured here: mesenchymal TEM4-18 mCherry cell survival.

Activity calls are given as the source filed them.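 Rule for the calls: active = compounds killing one labelled cell type while sparing the other, by normalised counts and ratio limits, not self-fluorescent; inactive = the rest.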

For `O[C@@H]1[C@H](O)CO[C@H]1O`, the red/green cell ratio (normalised) is 0.77 (inactive). Besides, the normalised cell number under setting [1] stood at 1.11. This compound had a normalised cell number under setting [2] of 0.86.

Regarding `CC(C)CCCC(C)C1CCC2C3CC[C@H]4CCCC[C@]4(C)C3CC[C@]12C` (stereo partly drawn), the red/green cell ratio (normalised) was 0.9 (inactive). Besides, under setting [1], the normalised cell number was determined as 1.1. The normalised cell number under setting [2] came to 0.99.

Take `C=C1[C@@H](C)C2[C@H](Cc3c[nH]c4ccccc34)NC(=O)[C@]23C(=O)/C=C/C(=O)[C@H](O)/C(C)=C/[C@@H](C)C/C=C/[C@H]3[C@@H]1O` (stereo partly drawn): the red/green cell ratio (normalised) was 0.87 (inactive). In addition, the normalised cell number under setting [1] is 1.25. In addition, under setting [2], the normalised cell number amounted to 1.09.

Consider `O=C[C@H](O)[C@@H](O)[C@H](O)CO`, for which the red/green cell ratio (normalised) was 0.99 (inactive). Further, the normalised cell number under setting [1] amounted to 0.97. The same compound came in with a normalised cell number under setting [2] of 0.97.

For `C=C1OC(=O)[C@]2([C@H](C)C=CC(=O)[C@H]2O)[C@H]1O`, the red/green cell ratio (normalised) is 1.05 (inactive). The same compound yielded a normalised cell number under setting [1] of 1.08. The normalised cell number under setting [2] stood at 1.14.

As to `COc1c(N2CC[C@@H](CN)C2)c(F)cc2c(=S)c(C(=O)O)cn(C3CC3)c12`, the red/green cell ratio (normalised) was 1.12 (inactive). Also, the normalised cell number under setting [1] stood at 1.08. Besides, under setting [2], the normalised cell number was determined as 1.2.

As for `COc1c(F)c(F)cc2c(=S)c(C(=O)O)cn(C3CC3)c12`, the red/green cell ratio (normalised) is 0.91 (inactive). This compound registered a normalised cell number under setting [1] of 1.14. Further, under setting [2], the normalised cell number was found to be 1.04.

Take `CC(=O)OCC1O[C@H](Sc2ccc(C)cc2)[C@@H]2[C@@H](OC(=O)N2C(=O)OCc2ccccc2)C1OC(C)=O` (stereo partly drawn): the red/green cell ratio (normalised) is 0.78 (inactive). The compound further had a normalised cell number under setting [1] of 1.24. Under setting [2], the normalised cell number amounted to 0.96.

With `CO[C@@]1(NC(=O)C2SC(=C(C(N)=O)C(=O)O)S2)C(=O)N2C(C(=O)O)=C(CSc3nnnn3C)CSC21` (stereo partly drawn), the red/green cell ratio (normalised) is 0.96 (inactive). This compound showed a normalised cell number under setting [1] of 1.21. Also, the normalised cell number under setting [2] was 1.17.

For `O=C1OCC[C@H]1Oc1ccc(Oc2cnc3ccc(Cl)cc3n2)cc1`, the red/green cell ratio (normalised) was 1.01 (inactive). The same compound showed a normalised cell number under setting [1] of 1.08. For the same compound, the normalised cell number under setting [2] stood at 1.09.

As to `COc1cc([C@@]2(C)[C@@H]3[C@@H](C)CCC[C@@H]3C=C[C@@H]2C)oc(=O)c1C=O`, the red/green cell ratio (normalised) is 0.92 (inactive). Besides, the normalised cell number under setting [1] is 1.06. For the same compound, under setting [2], the normalised cell number was 0.98.

Consider `CN(C(=O)Cc1ccccc1)C1C(O[C@@H]2OC(COS(=O)(=O)O)C(NC(=O)Cc3ccccc3)[C@H](OS(=O)(=O)O)[C@H]2OS(=O)(=O)O)OC2C[C@@H](NC(=O)Cc3ccccc3)[C@@H](OC3C(NC(=O)Cc4ccccc4)C[C@@H](NC(=O)Cc4ccccc4)[C@H](OS(=O)(=O)O)[C@H]3OS(=O)(=O)O)OC2C1OS(=O)(=O)O` (stereo partly drawn), for which the red/green cell ratio (normalised) is 0.95 (inactive). This compound also came in with a normalised cell number under setting [1] of 1.04. In addition, the normalised cell number under setting [2] is 0.99.

`CC1(C)C[C@]2(C)CC(=O)O[C@H]3OC(=O)[C@@H]4CC[C@@H]1[C@]342`: the red/green cell ratio (normalised) is 0.92 (inactive). The compound also yielded a normalised cell number under setting [1] of 1.05. Besides, the normalised cell number under setting [2] turned out to be 0.96.

Consider `CCC(C)[C@H]1O[C@]2(CC[C@@H]1C)C[C@@H]1C[C@@H](C/C=C(\C)[C@@H](OC3C[C@H](OC)C(O[C@H]4C[C@H](OC)[C@@H](O)[C@H](C)O4)[C@H](C)O3)[C@@H](C)/C=C/C=C3\COC4[C@H](O)C(C)=C[C@@H](C(=O)O1)[C@]34O)O2` (stereo partly drawn), for which the red/green cell ratio (normalised) was 0.84 (inactive). The normalised cell number under setting [1] stood at 1.17. For the same compound, the normalised cell number under setting [2] was determined as 0.97.

In the case of `CC(C)CCCC(C)C1CCC2C3=CC[C@H]4C[C@@H](O)CC[C@]4(C)C3CC[C@@]21C` (stereo partly drawn), the red/green cell ratio (normalised) was 0.98 (inactive). The normalised cell number under setting [1] came to 1.1. Further, under setting [2], the normalised cell number was determined as 1.08.

For `COc1cc2c(cc1OC)Cc1cc(OC)c(OC)cc1Cc1cc(OC)c(OC)cc1C2`, the red/green cell ratio (normalised) was 1.03 (inactive). For the same compound, under setting [1], the normalised cell number was determined as 1.01. This compound displayed a normalised cell number under setting [2] of 1.04.

With `O=c1c2cc(O)c(O)cc2oc2cc(O)c(C3O[C@H](CO)[C@H](O)[C@@H](O)[C@H]3O)c(O)c12` (stereo partly drawn), the red/green cell ratio (normalised) is 0.86 (inactive). The compound also yielded a normalised cell number under setting [1] of 0.99. Also, under setting [2], the normalised cell number turned out to be 0.85.

Turning to `CC(=O)OC1CC(C)OC(=O)CCC(O)CC1=O` (stereo not drawn), the red/green cell ratio (normalised) was 0.98 (inactive). Further, the normalised cell number under setting [1] was 0.98. The compound further registered a normalised cell number under setting [2] of 0.96.

As for `CN(C)c1cccc2c(S(N)(=O)=O)cccc12`, the red/green cell ratio (normalised) is 1.01 (inactive). This compound also gave a normalised cell number under setting [1] of 1.15. For the same compound, the normalised cell number under setting [2] was 1.16.

With `CN(C(=O)c1ccccc1)C1C(O[C@@H]2OC(COS(=O)(=O)O)C(NC(=O)c3ccccc3)[C@H](OS(=O)(=O)O)[C@H]2OS(=O)(=O)O)OC2C[C@@H](NC(=O)c3ccccc3)[C@@H](OC3C(NC(=O)c4ccccc4)C[C@@H](NC(=O)c4ccccc4)[C@H](OS(=O)(=O)O)[C@H]3OS(=O)(=O)O)OC2C1OS(=O)(=O)O` (stereo partly drawn), the red/green cell ratio (normalised) is 1 (inactive). Further, under setting [1], the normalised cell number is 1.06. The same compound yielded a normalised cell number under setting [2] of 1.06.

On to `O=C(NCC1O[C@@H](OC2C(NC(=O)c3ccccc3)C[C@@H](NC(=O)c3ccccc3)[C@H](OS(=O)(=O)O)[C@H]2OC2OC(COS(=O)(=O)O)C(OC3OC(CNC(=O)c4ccccc4)[C@@H](OS(=O)(=O)O)[C@H](OS(=O)(=O)O)[C@H]3NC(=O)c3ccccc3)C2OS(=O)(=O)O)[C@H](NC(=O)c2ccccc2)[C@@H](OS(=O)(=O)O)C1OS(=O)(=O)O)c1ccccc1` (stereo partly drawn), for which the red/green cell ratio (normalised) was 0.97 (inactive). The normalised cell number under setting [1] was found to be 0.96. The same compound came in with a normalised cell number under setting [2] of 0.93.

Regarding `N=c1ccn2c(n1)O[C@@H]1[C@@H](O)[C@H](CO)O[C@@H]12`, the red/green cell ratio (normalised) is 0.99 (inactive). Also, the normalised cell number under setting [1] was 0.27. The compound also had a normalised cell number under setting [2] of 0.27.

For `COc1ccc(-c2cc(=O)c3c(O)cc(OC)cc3o2)cc1`, the red/green cell ratio (normalised) was 1.15 (inactive). The normalised cell number under setting [1] came to 1.08. Moreover, the normalised cell number under setting [2] came to 1.24.

With `CC(C)CC1OC23SCC(c4ccccc4)N2C(=O)C1C(C)(C)S3` (stereo not drawn), the red/green cell ratio (normalised) was 0.9 (inactive). The compound also came in with a normalised cell number under setting [1] of 1.15. The compound further registered a normalised cell number under setting [2] of 1.03.

For the compound `NCC1O[C@@H](OC2C(N)C[C@@H](N)C(OC3OC(CO)[C@@H](O)C(N)[C@H]3O)[C@H]2O)C(O)CC1O` (stereo partly drawn), the red/green cell ratio (normalised) was 1.05 (inactive). This compound also had a normalised cell number under setting [1] of 1.04. The normalised cell number under setting [2] was determined as 1.09.

Regarding `COC1C(O)C(O)C(O)[C@@H](O)C1O` (stereo partly drawn), the red/green cell ratio (normalised) was 1.11 (inactive). In addition, the normalised cell number under setting [1] worked out at 0.95. Further, the normalised cell number under setting [2] was 1.05.

(Values after PubChem BioAssay.)
